Reference: PubChem BioAssay (EPA / NIEHS)
Activity calls are given as the source filed them. Rule for the calls: active = hit-call score of the fitted dose curve at least 0.9, where 1 is the maximum; inactive = score below 0.9.

Columns and labels:
[1] = ATG_ISRE_CIS: Attagene CIS-FACTORIAL HepG2 Assay for human Interferon Regulatory Factor 1 (IRF1) binding to an Interferon-Stimulated Response Element (ISRE) (AID 2282948); details: HepG2 ISRE cis-reporter (Attagene), mRNA transcription readout; actives raise or lower the signal
Procedure, shortened: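 Read-out: fluorescent RT-PCR products resolved by capillary electrophoresis, reporting endogenous transcription factor activity via ISRE-driven reporter mRNA in transfected HepG2 cells dosed for 24 h; gain or loss fitted relative to DMSO.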

[2] = ATG_M_32_CIS: Attagene CIS-FACTORIAL HepG2 Assay for M32 Transcription Factor (Internal Marker) (AID 2282949); details: HepG2 Attagene cis-factorial M32 reporter, mRNA; actives raise or lower the signal;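 note: background control marker of the multiplexed CIS panel rather than a real target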
Procedure, shortened: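 Transient MRTU transfection of HepG2; 24 h compound treatment; TriZol RNA, oligo(dT) RT, reporter PCR, 6-FAM primer extension, HpaI cut, CE. Gain/loss of signal vs DMSO.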

[3] = ATG_M_06_CIS: Attagene CIS-FACTORIAL HepG2 Assay for M06 Transcription Factor (Internal Marker) (AID 2282950); details: HepG2 Attagene CIS-FACTORIAL M06 internal marker reporter; actives raise or lower the signal
Procedure, shortened: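 HepG2 cells transiently transfected with cis-regulated multiple reporter transcription units were exposed to chemical for 24 h; reporter mRNA was quantified by RT-PCR, 6-FAM primer labelling, HpaI digestion and capillary electrophoresis, fitted bidirectionally against DMSO.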

[4] = target: Hypoxia-inducible factor 1-alpha (Homo sapiens) (UniProt Q16665); experiment: ATG_HIF1a_CIS: Attagene CIS-FACTORIAL HepG2 Assay for human Hypoxia Inducible Factor 1 (HIF1A) (AID 2282951); details: HepG2 Attagene cis-factorial HIF1a reporter transcription; actives raise or lower the signal
Procedure, shortened: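 Activity is fitted in both directions relative to DMSO. Reporter transcripts are read by RT-PCR, fluorescent primer extension and capillary electrophoresis after 24 h chemical treatment. The cells are HepG2 carrying transiently transfected cis-element-driven reporter units responding to endogenous factors.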

[5] = target: Hepatocyte nuclear factor 6 (Homo sapiens) (UniProt Q9UBC0); experiment: ATG_HNF6_CIS: Attagene CIS-FACTORIAL HepG2 Assay for human Hepatocyte Nuclear Factor 6 (HNF6) (AID 2282952); details: HepG2 Attagene cis-factorial HNF6 reporter transcription; actives raise or lower the signal
Procedure, shortened: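 Endogenous transcription factor activity in human HepG2 liver cells was captured through cis-regulated reporter constructs. After 24 h treatment, reporter mRNA was measured by RT-PCR with capillary electrophoresis, and activity was fitted in both directions relative to DMSO.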

[6] = target: Heat shock factor protein 1 (Homo sapiens) (UniProt Q00613); experiment: ATG_HSE_CIS: Attagene CIS-FACTORIAL HepG2 Assay for human Heat Shock Transcription Factor 1 (HSE) (AID 2282953); details: HepG2 HSE cis-reporter, Attagene RNA transcription; actives raise or lower the signal
Procedure, shortened: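 HepG2 cells transiently transfected with multiple reporter transcription units under cis-regulatory promoter control, measuring endogenous transcription factor activity. After 24 h chemical exposure, reporter mRNA quantified by RT-PCR, fluorescent labelling, HpaI digestion and capillary electrophoresis; bidirectional fit versus DMSO.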

[7] = ATG_MRE_CIS: Attagene CIS-FACTORIAL HepG2 Assay for human Metal Responsive Element (MRE) (AID 2282954); details: HepG2 MRE cis-reporter transcription, Attagene multiplex; actives raise or lower the signal
Procedure, shortened: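 RT-PCR/capillary electrophoresis readout of reporter mRNA, 24 h post-dosing, in HepG2 cells transfected with multiplexed cis-regulated reporter constructs. Gain or loss of signal fitted bidirectionally against DMSO baseline.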

[8] = ATG_PBREM_CIS: Attagene CIS-FACTORIAL HepG2 Assay for human Phenobarbital-responsive Enhancer Module (PBREM) (AID 2282955); details: HepG2 PBREM cis-reporter, Attagene multiplexed transcription; actives raise or lower the signal
Procedure, shortened: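 Endogenous transcription factor activity was read from reporter transcripts in transiently transfected human HepG2 liver cells after 24 h dosing. RT-PCR products were fluorescently labelled, HpaI-cut and sized by capillary electrophoresis; activity fitted bidirectionally against DMSO baseline.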

Measured: AC50

Sequence of Heat shock factor protein 1 (Homo sapiens) (Q00613 whole entry, looked up): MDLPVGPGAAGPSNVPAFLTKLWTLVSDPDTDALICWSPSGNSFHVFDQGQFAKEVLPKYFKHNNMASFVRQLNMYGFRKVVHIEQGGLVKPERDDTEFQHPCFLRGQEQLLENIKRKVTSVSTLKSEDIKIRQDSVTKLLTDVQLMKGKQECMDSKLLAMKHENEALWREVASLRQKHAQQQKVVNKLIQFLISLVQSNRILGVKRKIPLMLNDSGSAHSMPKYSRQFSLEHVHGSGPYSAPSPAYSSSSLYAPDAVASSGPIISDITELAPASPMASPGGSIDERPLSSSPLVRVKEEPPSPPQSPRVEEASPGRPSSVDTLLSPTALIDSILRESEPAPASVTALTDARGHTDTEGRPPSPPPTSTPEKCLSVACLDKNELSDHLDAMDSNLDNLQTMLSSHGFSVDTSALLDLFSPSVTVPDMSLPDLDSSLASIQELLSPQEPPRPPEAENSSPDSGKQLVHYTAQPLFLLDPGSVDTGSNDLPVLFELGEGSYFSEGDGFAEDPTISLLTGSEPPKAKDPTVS
Sequence of Hypoxia-inducible factor 1-alpha (Homo sapiens) (Q16665 whole entry, looked up): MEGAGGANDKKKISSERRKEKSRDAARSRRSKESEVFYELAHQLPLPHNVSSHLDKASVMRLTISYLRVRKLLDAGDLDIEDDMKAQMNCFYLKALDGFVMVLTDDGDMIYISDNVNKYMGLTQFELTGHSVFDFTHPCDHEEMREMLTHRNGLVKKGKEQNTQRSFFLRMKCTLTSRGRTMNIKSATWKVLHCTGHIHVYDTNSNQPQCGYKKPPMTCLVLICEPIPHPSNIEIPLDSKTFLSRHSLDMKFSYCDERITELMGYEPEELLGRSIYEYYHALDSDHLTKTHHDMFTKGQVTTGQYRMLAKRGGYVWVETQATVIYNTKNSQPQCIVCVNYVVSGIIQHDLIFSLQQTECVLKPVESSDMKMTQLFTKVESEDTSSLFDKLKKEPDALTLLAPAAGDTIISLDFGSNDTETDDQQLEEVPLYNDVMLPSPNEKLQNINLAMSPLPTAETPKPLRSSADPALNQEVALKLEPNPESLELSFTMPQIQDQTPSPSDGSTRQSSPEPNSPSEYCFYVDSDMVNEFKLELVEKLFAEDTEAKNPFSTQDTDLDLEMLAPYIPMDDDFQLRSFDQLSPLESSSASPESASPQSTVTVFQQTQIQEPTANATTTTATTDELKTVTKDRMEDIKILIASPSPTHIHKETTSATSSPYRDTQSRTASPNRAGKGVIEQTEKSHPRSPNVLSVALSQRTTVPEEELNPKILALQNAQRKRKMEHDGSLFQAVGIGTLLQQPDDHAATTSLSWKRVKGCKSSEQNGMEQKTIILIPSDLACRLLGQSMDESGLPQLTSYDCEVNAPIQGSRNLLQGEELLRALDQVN
Sequence of Hepatocyte nuclear factor 6 (Homo sapiens) (Q9UBC0 whole entry, looked up): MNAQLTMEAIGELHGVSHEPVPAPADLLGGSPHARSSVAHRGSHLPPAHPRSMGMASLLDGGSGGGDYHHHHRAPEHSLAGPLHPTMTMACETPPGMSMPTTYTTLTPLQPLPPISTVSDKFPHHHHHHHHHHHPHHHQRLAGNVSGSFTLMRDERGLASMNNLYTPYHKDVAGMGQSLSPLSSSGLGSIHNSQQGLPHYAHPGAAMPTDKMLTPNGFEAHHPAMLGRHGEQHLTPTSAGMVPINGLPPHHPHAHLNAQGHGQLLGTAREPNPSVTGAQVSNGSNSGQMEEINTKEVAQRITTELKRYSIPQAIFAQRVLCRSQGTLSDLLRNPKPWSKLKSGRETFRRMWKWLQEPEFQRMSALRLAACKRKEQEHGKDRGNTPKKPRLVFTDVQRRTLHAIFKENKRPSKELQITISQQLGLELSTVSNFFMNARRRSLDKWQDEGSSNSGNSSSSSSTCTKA

Nc1ccc(S(=O)(=O)O)c(N)c1
not listed: [8]
inactive: all other assays above

Nc1nc2ccc([N+](=O)[O-])cc2s1
active: [1] 77.4 µM
inactive: all other assays above

Nc1cc([N+](=O)[O-])ccc1O
not listed: [8]
inactive: all other assays above

CC1(CO)CN(c2ccccc2)NC1=O (stereo not drawn)
inactive: all assays above

O=C[C@H](O)[C@H](O)[C@H](O)CO
not listed: [8]
inactive: all other assays above

CCOC(=O)c1ccccc1OC
inactive: all assays above

Fc1c(F)c(F)c(Br)c(F)c1F
inactive: all assays above

C=C(C)[C@@H]1CC[C@@H](C)C[C@@H]1O
not listed: [8]
inactive: all other assays above

NCCNCCN
inactive: all assays above

CCCCNC(=O)NS(=O)(=O)c1ccc(N)cc1
inactive: all assays above

CCC(=O)OCCC(C)CCC=C(C)C (stereo not drawn)
inactive: all assays above

CC[Si](OC(C)=O)(OC(C)=O)OC(C)=O
active: [8] 18.7 µM
inactive: all other assays above

O=C[C@@H](O)[C@H](O)[C@H](O)CO
not listed: [8]
inactive: all other assays above

ClCCCl
not listed: [8]
inactive: all other assays above

Clc1ccc2c(c1)C(N1CCNCC1)=Nc1ccccc1O2
active: [2] 52.4 µM | [7] 34.2 µM
inactive: [1] | [3] | [4] | [5]

O=C(O)c1cccc([N+](=O)[O-])c1
not listed: [6] | [8]
inactive: all other assays above

Cc1ccc(S)cc1
active: [1] 35.3 µM | [5] 100 µM | [6] 161 µM
inactive: all other assays above

Clc1sc(Cl)c(Cl)c1Cl
inactive: all assays above

O=c1oc(=O)c2cc3c(=O)oc(=O)c3cc12
inactive: all assays above

CCCC(=O)OCCC(C)CCC=C(C)C (stereo not drawn)
active: [5] 180 µM
inactive: all other assays above

CCn1c2ccccc2c2cc(N)ccc21
active: [8] 37 µM
inactive: all other assays above

O=C(COc1ccc(Cl)cc1)N1CCN(Cc2ccc3c(c2)OCO3)CC1
active: [1] 58 µM | [4] 19.8 µM | [6] 151 µM | [7] 74.6 µM
inactive: all other assays above

CCc1ccc(C=O)cc1
inactive: all assays above

CCCCCCCCCCCCCCCC(=O)OC[C@H](O)[C@H]1OC(=O)C(O)=C1O
active: [4] 131 µM | [6] 24.1 µM | [8] 71.7 µM
inactive: all other assays above

CCCCCCCCCCCCCCCC(=O)O
inactive: all assays above

OCCCCCO
inactive: all assays above

CCCCOCCOCCOCCOCCO
not listed: [4] | [8]
inactive: all other assays above

CN(C)c1ccc(O)c2c1C[C@H]1C[C@H]3[C@H](N(C)C)C(=O)C(C(N)=O)=C(O)[C@@]3(O)C(=O)C1=C2O
not listed: [4]
inactive: all other assays above

C=C(C)C(=O)O[C@H]1C[C@@H]2CC[C@@]1(C)C2(C)C
active: [4] 73.3 µM
not listed: [3] | [8]
inactive: all other assays above

CSc1nc(NC2CC2)nc(NC(C)(C)C)n1
active: [7] 65.7 µM
not listed: [4] | [6]
inactive: all other assays above
